Data published in PubChem BioAssay AID1347417 (National Center for Advancing Translational Sciences (NCATS), 2020).
The whole screen tested about 120,000 compounds, of which about 5,300 (4.4%) were called active. Not shown: some 22% with an inconclusive outcome. This is one part of a sample in which actives are shown more often than they occur. Unmarked numbers belong to inactive results. The call rests on the fitted dose curve; in most records, active means well fitted inhibition curve with a large enough effect; inconclusive means small, poorly fitted or top-dose-only effect; inactive means no such curve, though single readings can be large or run the other way.

Experiment: qHTS Primary assay for Inhibitors of Plasmodium falciparum Dd2 growth in vitro; further: nearly all actives have a fitted effect of over 65% in size;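 on activity, negative = inhibition: plate controls were DMSO vehicle for no effect and reference drug for full effect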
Conditions: P. falciparum Dd2 growth, SYBR Green, 72 h; series mostly up to 28.9 µM; activity, negative = inhibition: at the top concentration
Description: Malaria, a parasitic disease spread to humans through the bite of a Plasmodium infected Anopheles mosquito, continues to be a global health burden affecting millions of people, with an estimated 228 million cases and 405,000 deaths in 2018. Concerns about safety and limitations of current antimalarial treatments strongly emphasize the need to develop new therapeutic options. The scarce number of chemotypes and validated drug targets with efficacy against the liver stage, have hindered development of new antimalarials. To address this, a chemoprophylactic drug discovery effort was conducted through a combined phenotypic high-throughput asexual blood stage and liver stage screen, providing a robust foundation to identify liver-stage active lead chemotypes. Compounds were initially screened against Plasmodium falciparum Dd2 strain parasites using a in vitro SYBRGreen-1 based 72 hr proliferation assay to identify novel chemotypes to advance to liver stage assays. NIH/NCATS Early Translation Branch Assay Submitter (PI): Anton Simeonov Ph.D.
Malaria-vivax Assay Protocol: PROTOCOL TABLE (as described by Inglese et al., 2007) SEQUENCE No. (e.g., 1, 2, 3, etc.); […] (e.g., Cells, Incubation, Reagent, etc.); VALUE; DESCRIPTION SEQUENCE, Parameter, Description 1; Reagent; 3 uL complete malaria growth medium, 1536 TC treated Black clear bottom plate 2; Controls; 23 nL positive control artesunate (300 nM final) to column 1; Neutral control DMSO to columns 2-4 3; Compound; 23 nL of compounds in dose response concentration (29 uM to 0.5 nM final) 4; Reagent; 5 uL malaria infected red blood cells (2.5% hematocrit final, 0.3% parasitemia 5; Time; 72 hours at 37C (5% O2, 5% CO2, 90% N2; 95% Rh) 6; Reagent; 2 uL lysis buffer/SYBRGreen-1, 25 sec shake immediately following dispense 7; Time; ~16 hours at 37C (5% O2, 5% CO2, 90% N2; 95% Rh) 8; Detector; EnVision (PerkinElmer) bottom read at 485/14nm excitation and 535/25 nm emission NOTES (numbers refer to sequence above): 1; Complete Malaria Growth Media: 1X RPMI-1640 w/L-glutamine, 5.5g/L Albumax II, 367 uM Hypoxanthine, 25 mM HEPES, 0.25% Sodium Bicarbonate, 35 uM Gentamicin sulfate 2; Controls were added using the Kalypsis Pintool (Wako USA) equipped with 1536 pinhead 3; Compounds were added in a 7-point, titration with a high final concentration of 29 uM by Pintool from seven inter-plate titrations of library plates and two DMSO control plates at the beginning and end (see Yasgar et al., 2008). 4; Red blood cells infected with Plasmodium falciparum Dd2 parasites were used. 6; Lysis buffer: 20 mM Tris-HCl, 10 mM EDTA, 0.16% Saponin, 1.6% Triton-X, 10X SYBR Green. REFERENCE: Inglese J, Shamu CE, Guy RK. 2007. Reporting data from high-throughput screening of small-molecule libraries. Nat Chem Biol. doi:10.1038/nchembio0807-438 Yasgar A, Shinn P, Jadhav A, Auld D, Michael S, Zheng W, Austin CP, Inglese J, Simeonov A. 2008. Compound Management for Quantitative High-Throughput Screening. J Lab Autom 13:79-89. doi:10.1016/j.jala.2007.12.004
Potency means the concentration at half of the fitted maximal effect.

Row | Structure (SMILES) | activity, negative = inhibition | outcome | Potency
1 | O=C(Nc1ccc([C@@H](O)[C@H]2COCC(=O)N2CCCc2ccccc2)cc1)C1CC1 |  | inactive | 
2 | COC(=O)C1=CN(CC(=O)Nc2ccc(F)cc2F)S(=O)(=O)N=C1C | 38.3% |  | 
3 | COc1ccc2[nH]c(=O)c(CCC(=O)NCC(N)=O)cc2c1 | -22% |  | 
4 | CC(NC(=O)c1coc(COc2ccc3c(c2)OCO3)n1)c1ccc2[nH]ccc2c1 (stereo not given) | -11.9% |  | 
5 | CCOC(=O)c1c(NC(=O)c2ccc(S(=O)(=O)N(CC)CC)cc2)sc2c1CCCCC2 | -18.8% |  | 
6 | COc1ccc(C(=O)Nc2ccc3nc(N4CCCCC4)cc(C)c3c2)cc1OC |  |  | 3.16 µM (active)
7 | Cc1c(C(=O)N2CCn3nc(C(O)CO)cc3C2)sc2ccccc12 (stereo not given) | -5.26% |  | 
8 | O=C(c1ccccc1F)N1CC(Oc2cccc(-c3nc(-c4ccccc4)no3)c2)C1 | 36.6% [at 5.79 µM] |  | 
9 | OC1CC([C@@H](Cc2ccccn2)NC2CCC3(CCNCC3)CC2)C1 (stereo not given in full) | -1.91% |  | 
10 | CCOC(=O)C1(Cc2ccc(F)cc2F)CCCN(Cc2cccc(OC)c2O)C1 (stereo not given) |  |  | 3.16 µM (active)
11 | CC(C)CC(=O)NCC(c1ccc2c(c1)OCO2)N1CCN(c2ccc(F)cc2)CC1 (stereo not given) |  |  | 10 µM (active)
12 | CCOc1ccc(C(=O)N2CCCN(C(=O)C3CC3)c3ccccc32)cc1 |  | inactive; activator; fitted 1.7783 uM | 
13 | C=CCCC(CN1CCCC1)Oc1cncc(C(=O)N2CCCC2)n1 (stereo not given) |  |  | 7.94 µM (active)
14 | CCc1noc([C@@H]2CC(F)(F)CN2C(=O)c2cocn2)n1 | 20.3% |  | 
15 | CN(C)C(=O)c1cccnc1N1CC2CC(C1)[C@H]1CCCC(=O)N1C2 (stereo not given in full) | -8.74% |  | 
16 | O=C(N1CCCCCC1CN1CCOCC1)C1(c2ccccc2)CC1 (stereo not given) |  |  | 10 µM (active)
17 | O=C1CC(c2ccccc2)N(Cc2ccncc2)CCCN(Cc2cccnc2)CCN1 (stereo not given) |  |  | 4.47 µM (active)
18 | Cc1c(C(=O)N(C)C)sc2c1c(=O)n(-c1ccc(F)cc1)c(=O)n2CC(=O)N(C)c1ccccc1 | 62.2% |  | 
19 | O=C(NCc1ccc(Cl)nc1)c1cnn2c1CN([S+](=O)([O-])c1cccc(C(F)(F)F)c1)CC2 | 70.5% |  | 
20 | O=C(C[C@@H]1CCNC[C@@H]1Cc1cc(COc2ccccc2)on1)NCc1ccco1 |  | inactive [at 44.1 µM] | 
21 | Cc1nc(N2CCOCC2)c2c(C(=O)NCc3cccc(Cl)c3)c(C)oc2n1 | 29.7% |  | 
22 | COC(=O)N1CCC2(CC1)C(=NC1CCCC1)NC(=O)N2c1cc(F)cc(F)c1 | 0.0213% |  | 
23 | Cc1ccc2oc3c(c(=O)c2c1)C(c1ccc([N+](=O)[O-])cc1)N(CCCN1CCOCC1)C3=O (stereo not given) |  |  | 10 µM (active)
24 | COc1ccc2cc(C(=O)N3C[C@@H](Oc4ccccc4)C[C@H]3C(=O)N3CCOCC3)[nH]c2c1 | -1.38% |  | 
25 | CCCN1CCc2nc(N3CCN(C)CC3)ncc2C1 | 36.4% [at 5.79 µM] |  | 

Row | Structure (SMILES) | activity, negative = inhibition | outcome | Potency
26 | COc1ccc(C2c3c(oc4ccccc4c3=O)C(=O)N2Cc2ccc3c(c2)OCO3)cc1 (stereo not given) |  | inactive | 
27 | N#Cc1cccc(CN2C[C@H](O)C[C@H]2c2nc(-c3ccccn3)no2)c1 | 9.29% [at 44.1 µM] |  | 
28 | Cn1nnnc1SCCCNCc1ccc(Cl)cc1 | -18.1% |  | 
29 | Cc1ccccc1CNC(=O)C1CCCN(Cc2cccnc2)CCC(=O)NCC1 (stereo not given) | -19.7% |  | 
30 | O=C(Nc1ccc(OC(F)(F)F)cc1)c1cc2c(=O)n3ccccc3nc2s1 | -6.4% |  | 
31 | Cc1ccccc1C(=O)NCc1nnc2ccc(-c3ccccc3)nn12 | -7.27% |  | 
32 | O=C(CCc1ccccc1)NCc1ccc2c(c1)CCN2C(=O)c1ccccc1 |  | inactive | 
33 | Cc1nc(N2CCC(NCCNc3ccncc3C)CC2)c2ccsc2n1 |  |  | 10 µM (active)
34 | Cc1ccc(-n2cnc3cc(C(=O)NCCC4=CCCCC4)ccc32)cc1Cl | -1.01% |  | 
35 | Cc1ncsc1C1N(C2CCN(C(=O)c3ccncc3)CC2)C(=O)C12CCCC2 (stereo not given) | -4.33% |  | 
36 | CCn1cc(-c2ccc(OC)cc2)cc1C(=O)N1CCC(C)CC1 | -7.32% |  | 
37 | O=C(c1ccccc1)N1Cc2ccccc2CC2(CCCN2CC2CCNC2)C1 (stereo not given) | -21.9% |  | 
38 | Cc1cc(C)cc(-n2ccnc2SCC(=O)Nc2nc3ccccc3s2)c1 | 9.7% |  | 
39 | COc1ccc(OCC2CCN(CC3(O)CCCNC3)CC2)cc1 (stereo not given) |  |  | 12.6 µM (active)
40 | CCC(CC)C(=O)NC[C@H]1O[C@H](Cc2cc(-c3ccc(F)cc3)on2)CC[C@@H]1O |  | inactive [at 44.1 µM] | 
41 | Cc1ccc(-c2cn3c(n2)sc2cc(C(=O)NCCCc4ccccc4)ccc23)cc1 |  | inactive | 
42 | FC(F)(F)CN1C2CCC1CN(c1cncc(Cl)n1)C2 | 4.15% |  | 
43 | Cc1noc(-c2cccn3c(CNC(=O)CCc4ccccc4)nnc23)n1 | -21% |  | 
44 | Cc1noc(CC2CCOC3(CCN(C(=O)c4ccc(C#N)cc4)CC3)C2)n1 (stereo not given) | -8.63% |  | 
45 | Cc1cn2nc(C(=O)N3CCC(NC(=O)c4ccc(C#N)cc4)CC3)cc2c(=O)[nH]1 |  | inactive | 
46 | O=C1CCC(C(=O)NCc2ccc(-c3cnc4c(Oc5ccccc5)nccn34)cc2)N1 (stereo not given) | -8.65% [at 44.1 µM] |  | 
47 | CN(C)C(=O)c1nc(-c2ccc(Cl)cc2Cl)c2cnccn12 |  |  | 10 µM (active)
48 | CC(C)N1CC[C@@H]2[C@H]1C(=O)NC[C@H](CCC(=O)NCc1ccccc1)N2C |  | inactive [at 44.1 µM] | 
49 | O=C(c1cccc(F)c1)N1CCOC[C@H](Oc2ccc(C(F)(F)F)cc2)C1 |  | inactive [at 44.1 µM] | 
50 | CCOC(=O)c1c(NC(=O)/C=C/c2ccc(OC)cc2)sc2c1CCC(C)C2 (stereo not given) | 38.9% |  | 
